# PubChem BioAssay (NCATS)
# Several values for one entry are separate records, joined by “and”; a condition that tells them apart may be missing. Identical values can stand only once. Inconclusive results are not listed. Activity calls are given as the source filed them. Unless noted, calls come from the whole dose curve; as a rule, active = well fitted curve in the direction sought with a large enough effect; inconclusive = small, poorly fitted or top-dose-only effect, or another doubt; inactive = no such curve, though single readings can be large; an effect the other way counts as inactive or inconclusive.
# Experiments:
# [1] = qHTS for compounds that reverse cellular toxicity of Amyloid beta (A-beta) peptide in yeast: LOPAC Validation Assay (AID 720559);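 note: plate controls were DMSO for no effect and equimolar ferric chloride plus clioquinol rescue for full effect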
# Procedure, shortened: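 Medium dispensed, compounds pinned, A-beta yeast suspension added; plates held at 30 C for 48 hr; absorbance measured at 600 nm to gauge growth; values scaled between DMSO and FeCl3/clioquinol (equimolar) controls.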
# [2] = qHTS for Activators of Parkin Expression: LOPAC Validation Assay (NLuc Reporter) (AID 720572)
# Procedure, shortened: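 Parkin promoter-driven FLuc/NLuc neuronal reporter cells; 24 h plating, 7-pt dose response, 24 h at 37 C/5% CO2; FLuc then NanoLuc reagent, 10 min each, luminescence; DMSO/positive control normalized.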
# [3] = qHTS for Activators of Parkin Expression: LOPAC Validation Assay (FLuc Reporter) (AID 720573)
# Procedure, shortened: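 Cells seeded, 24 h; compounds pinned, 7-pt dose response; 24 h at 37 C/5% CO2; volume reduced; FLuc reagent 10 min RT; luminescence read. Normalization: DMSO = 0, positive control = 100%.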
# [4] = qHTS assay for small molecule agonists of the antioxidant response element (ARE) signaling pathway measured by Nrf2-dependant transcriptional activity (AID 720636; active = well fitted curve in the direction sought with a large enough effect in the repeat runs; an effect the other way counts as inactive or inconclusive; note: potency is the fitted concentration of half-maximal effect)
# Procedure, shortened: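 ONE-Glo luminescence, read 30 min after reagent addition at room temperature, reflected ARE reporter activity in HepG2 cells that had been incubated with compound for 16 hr at 37 C in 1% dialyzed FBS.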
# [5] = qHTS assay for small molecule agonists of the antioxidant response element (ARE) signaling pathway measured by Nrf2-dependant transcriptional activity - cell viability counter screen (AID 720653; active = well fitted curve in the direction sought with a large enough effect in the repeat runs; an effect the other way counts as inactive or inconclusive; note: % is set by controls: 0 for no effect and ±100 for the full control effect); details: ARE-bla HepG2 viability, CellTiter-Glo ATP luminescence, 16 h; max response: stronger effect = lower value
# Procedure, shortened: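 Cytotoxicity counter screen: intracellular ATP quantified by CellTiter-Glo luminescence in the same ARE-bla HepG2 plates, after 16 h compound exposure and a 2 h beta-lactamase substrate step.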
# [6] = target: T1, Hexokinase-4 (Homo sapiens) + Glucokinase regulatory protein (Homo sapiens) (UniProt P35557+Q14397); assay: qHTS assay for inhibitors of recombinant human GCK-GKRP interaction: Diaphorase-coupled assay (AID 743205)
# T1 sequence (P35557 whole entry, looked up): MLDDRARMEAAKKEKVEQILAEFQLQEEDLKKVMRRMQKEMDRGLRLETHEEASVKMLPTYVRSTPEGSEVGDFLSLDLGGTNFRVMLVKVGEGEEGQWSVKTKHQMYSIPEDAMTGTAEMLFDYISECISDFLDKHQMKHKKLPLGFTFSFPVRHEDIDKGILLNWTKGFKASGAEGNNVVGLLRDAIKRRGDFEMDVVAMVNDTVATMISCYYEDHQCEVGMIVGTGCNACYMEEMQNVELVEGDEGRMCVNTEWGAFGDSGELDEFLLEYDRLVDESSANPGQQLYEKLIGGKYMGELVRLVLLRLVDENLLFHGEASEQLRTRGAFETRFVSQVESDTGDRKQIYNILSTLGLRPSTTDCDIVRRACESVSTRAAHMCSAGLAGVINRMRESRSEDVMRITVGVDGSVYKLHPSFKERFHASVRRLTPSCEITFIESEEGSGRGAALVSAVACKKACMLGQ
# T1 sequence (Q14397 whole entry, looked up): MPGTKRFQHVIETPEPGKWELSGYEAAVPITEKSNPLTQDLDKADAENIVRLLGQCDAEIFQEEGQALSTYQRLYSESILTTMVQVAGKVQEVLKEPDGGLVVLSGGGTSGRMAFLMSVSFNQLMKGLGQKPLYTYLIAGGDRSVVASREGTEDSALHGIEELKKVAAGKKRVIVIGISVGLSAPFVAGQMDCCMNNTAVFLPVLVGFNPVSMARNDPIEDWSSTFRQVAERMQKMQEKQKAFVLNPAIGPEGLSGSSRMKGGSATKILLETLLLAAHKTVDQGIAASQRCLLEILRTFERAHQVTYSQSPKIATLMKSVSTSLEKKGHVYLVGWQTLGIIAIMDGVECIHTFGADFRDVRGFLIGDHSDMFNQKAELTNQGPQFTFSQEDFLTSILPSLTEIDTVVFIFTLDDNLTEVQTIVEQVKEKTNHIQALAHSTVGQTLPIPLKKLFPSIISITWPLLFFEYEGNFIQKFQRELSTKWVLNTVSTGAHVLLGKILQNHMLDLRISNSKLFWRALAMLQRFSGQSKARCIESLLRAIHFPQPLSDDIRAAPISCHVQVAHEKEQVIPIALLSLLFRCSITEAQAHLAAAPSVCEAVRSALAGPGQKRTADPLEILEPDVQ
# Procedure, shortened: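 25 mM Hepes pH 7.6, 5 mM glucose, 0.4 mM ATP, 4 U/ml G6PDH; 10 nM each GST-GCK/FLAG-GKRP. Kinetic fluorescence read, 1/min × 30 min. Normalized: DMSO ± enzyme = max/min.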
# [7] = target: T1, Hexokinase-4 (Homo sapiens) + Glucokinase regulatory protein (Homo sapiens); assay: qHTS assay for inhibitors of recombinant human GCK-GKRP interaction: HTRF assay (AID 743207);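 note: 0% = DMSO with GCK present and -100% = DMSO wells lacking GCK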
# Procedure, shortened: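 5 nM GST-GCK + 5 nM FLAG-GKRP + 2 uM S6P, pH 7.1 buffer (25 mM Hepes, 2 mM MgCl2, 25 mM KCl, 1 mM DTT, Tween/BSA); pin-transferred cpd; anti-FLAG XL665/anti-GST K; 60 min RT; HTRF.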
# [8] = qHTS Assay for Identifying Gametocytocidal Compounds (AID 743244); note: potency is the fitted concentration of half-maximal effect;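 for max response: % is set by controls: 0 for no effect and ±100 for the full control effect; actives lower the fluorescent signal which means gametocytes are killed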; details: P. falciparum 3D7 stage III-V gametocytes, alamarBlue, 72 h; max response: stronger effect = lower value
# Procedure, shortened: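 Late gametocytes (III–V), P. falciparum 3D7; 72 h drug, then 24 h alamarBlue; resazurin reduction read by fluorescence.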
# [9] = qHTS assay for cell viability of HEK293 cells (AID 743288); details: ATP luminescence (CellTiter-Glo), 18 h; max response: stronger effect = lower value; note: % is set by controls: 0 for no effect and ±100 for the full control effect; nearly all actives have a fitted effect of over 50% in size
# Procedure, shortened: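 HEK293 parental, 2,000 cells/well; ≥5 h pre-incubation 37 C; pintool compound addition; 18 h, 37 C; CellTiter-Glo 30 min RT; luminescence read.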
# [10] = qHTS assay for cell viability of the p53RE-bla HCT-116 cell line (AID 743292); note: % is set by controls: 0 for no effect and ±100 for the full control effect; nearly all actives have a fitted effect of over 55% in size
# Procedure, shortened: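 After plating at 4,000 cells per well and a 5 h rest at 37 C, HCT-116 cells carrying p53RE-bla received test chemicals in DMSO. Sixteen hours later at 37 C, CellTiter-Glo was added and luminescence recorded following 30 min at room temperature.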
# [11] = qHTS profiling of the MIPE4 collection as inhibitors of Plasmodium falciparum (DD2) proliferation (AID 743345; call rule not given here); details: P. falciparum Dd2 in erythrocytes, SYBR Green DNA, 72 h; at 28.5 µM (top of the series) unless noted
# Procedure, shortened: (§1)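 Erythrocytes infected with P. falciparum (0.3% parasitemia, 2.5% hematocrit) incubated with compounds 72 h at 37 C, 5% CO2. Lysis with saponin/Triton buffer containing SYBR Green I, overnight at room temperature in the dark; DNA fluorescence (485/535 nm) normalised to 0.29 uM artemisinin and DMSO.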
# [12] = qHTS profiling of the MIPE4 collection as inhibitors of Plasmodium falciparum (DD2) proliferation (Rep 2) (AID 743346; call rule not given here); details: P. falciparum Dd2 in erythrocytes, SYBR Green DNA, 72 h; at 28.5 µM (top of the series) unless noted
# Procedure, shortened: as §1
# [13] = qHTS profiling of the MIPE4 collection as inhibitors of Plasmodium falciparum (HB3) proliferation (AID 743347; call rule not given here;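 note: plate controls were DMSO vehicle wells for no effect and artemisinin wells for full effect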); details: P. falciparum HB3 in erythrocytes, SYBR Green DNA, 72 h; at 28.5 µM (top of the series) unless noted
# Procedure, shortened: as §1
# [14] = qHTS profiling of the MIPE4 collection as inhibitors of Plasmodium falciparum (3D7) proliferation (AID 743344; call rule not given here;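 note: scaled between DMSO vehicle wells and 0.29 µM artemisinin as full inhibition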); details: P. falciparum 3D7 in erythrocytes, SYBR Green DNA fluorescence, 72 h; at 28.5 µM (top of the series) unless noted
# Procedure, shortened: as §1
# [15] = target: Arylsulfatase A (Homo sapiens) (UniProt P15289); assay: qHTS screen for enhancers of Arylsulfatase A (ASA1): LOPAC Validation Assay (AID 720538)
# Arylsulfatase A (Homo sapiens), sequence (P15289 whole entry, looked up): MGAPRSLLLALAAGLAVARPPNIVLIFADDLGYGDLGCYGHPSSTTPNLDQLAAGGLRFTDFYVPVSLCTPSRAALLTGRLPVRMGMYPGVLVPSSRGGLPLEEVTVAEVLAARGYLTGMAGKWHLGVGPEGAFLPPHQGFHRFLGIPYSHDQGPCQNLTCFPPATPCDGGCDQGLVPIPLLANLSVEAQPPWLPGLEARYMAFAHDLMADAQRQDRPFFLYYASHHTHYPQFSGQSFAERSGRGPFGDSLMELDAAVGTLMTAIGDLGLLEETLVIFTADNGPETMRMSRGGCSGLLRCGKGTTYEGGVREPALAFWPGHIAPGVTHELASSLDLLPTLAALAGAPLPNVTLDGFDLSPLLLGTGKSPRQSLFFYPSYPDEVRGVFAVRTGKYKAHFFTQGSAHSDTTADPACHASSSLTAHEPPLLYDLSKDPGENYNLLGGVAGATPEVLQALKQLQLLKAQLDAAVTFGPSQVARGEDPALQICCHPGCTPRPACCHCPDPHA
# Procedure, shortened: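 MLD patient fibroblasts (SV40, ASA-I179S), 1536-well; adhere 6 hrs; cpd 48h, 37 degree C, 5% CO2; pNCS 0.5mM final in lysis buffer, 14h RT; stop 1N NaOH final; fluor. Ex525/Em598.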
# [16] = qHTS for small molecule inhibitors of Yes1 kinase: Counter Assay (AID 686950);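 note: no kinase present so only ADP-Glo detection of a fixed ADP amount is tested; luminescence from ADP-Glo reporting ADP in a fixed ATP and ADP mixture; 0% = DMSO wells with ATP plus ADP and -100% = ATP-only wells without ADP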
# Procedure, shortened: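 Luminescence read-out from ADP-Glo quantifies a fixed ADP amount (0.02 mM ADP with 0.08 mM ATP) after 60 min at room temperature; signal is normalized between DMSO wells with ATP/ADP and with 0.1 mM ATP alone.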
# [17] = qHTS profiling for inhibitors of Plasmodium falciparum (3D7) proliferation (AID 743322; call rule not given here;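 note: infected erythrocytes exposed to compound for 72 h before lysis; 100% = DMSO vehicle wells and 0% = 0.29 µM artemisinin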); details: P. falciparum 3D7 proliferation; at 28.7 µM (top of the series) unless noted
# Procedure, shortened: as §1
# [18] = qHTS profiling for inhibitors of Plasmodium falciparum (HB3) proliferation (AID 743324); details: Plasmodium falciparum HB3 blood-stage proliferation; at 28.7 µM (top of the series) unless noted;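 note: 100% = DMSO vehicle wells and 0% = artemisinin-treated control wells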
# Procedure, shortened: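 P. falciparum HB3 grown in erythrocytes (0.3% parasitemia, 2.5% hematocrit final) with compound for 72 h at 37 C, 5% CO2. Parasite DNA detected by SYBR Green after saponin/triton lysis overnight; normalized to 0.29 uM artemisinin and DMSO.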
smiles,measurement,setting,value
CC1(C)NC(=O)N(c2ccc([N+](=O)[O-])c(C(F)(F)F)c2)C1=O,outcome,[1],inactive
same,outcome,[2],inactive
same,Potency,[3],inactive
same,Potency,[4],inactive
same,max response,[5],-27.8% (inactive)
same,outcome,[6],inactive
same,outcome,[7],inactive
same,max response,[8],12.7% (inactive) and -11.2% (inactive)
same,max response,[9],-18.9% (inactive)
same,Potency,[10],inactive
same,"parasite growth remaining, % of DMSO control (lower = more inhibition)",[11],106%
same,"parasite growth, % of control (lower = inhibition)",[12],86.1%
same,"growth, % of control",[13],91%
Cc1ccc(S(=O)(=O)NC(=O)NN2CC3CCCC3C2)cc1 (stereo not given),max response,[8],2.23% (inactive)
same,"parasite growth, % of DMSO control",[14],14%
same,"parasite growth remaining, % of DMSO control (lower = more inhibition)",[11],13.9%
same,"parasite growth, % of control (lower = inhibition)",[12],16.9%
same,"growth, % of control",[13],7.17%
COc1ccc(C2(C#N)CCC(C(=O)O)CC2)cc1OC1CCCC1 (stereo not given),max response,[8],4.12% (inactive)
same,"growth, % of control",[13],101%
CCCCCCCCOc1ccccc1C(=O)Nc1ccc(C(=O)OCC[N+](C)(CC)CC)cc1,"parasite growth, % of DMSO control",[14],9.2%
same,"parasite growth remaining, % of DMSO control (lower = more inhibition)",[11],5.8%
same,"parasite growth, % of control (lower = inhibition)",[12],26.3%
same,"growth, % of control",[13],8.46%
O=C1CCc2ccc(OCCCCN3CCN(c4cccc(Cl)c4Cl)CC3)cc2N1,max response,[8],0.257% (inactive)
same,"parasite growth remaining, % of DMSO control (lower = more inhibition)",[11],65.1%
same,"parasite growth, % of control (lower = inhibition)",[12],53.7%
same,"growth, % of control",[13],62.9%
CCCCC(CC)COC(=O)C(C#N)=C(c1ccccc1)c1ccccc1 (stereo not given),Potency,[4],inactive
same,max response,[5],-8.35% (inactive)
same,max response,[8],17.2% (inactive)
same,max response,[9],-27.9% (inactive)
same,Potency,[10],inactive
same,"parasite growth, % of DMSO control",[14],9.47%
same,"parasite growth remaining, % of DMSO control (lower = more inhibition)",[11],18.3%
same,"parasite growth, % of control (lower = inhibition)",[12],11.9%
same,"growth, % of control",[13],7.29%
Nc1nc(N)c(N=O)c(OCC2CCCCC2)n1,Potency,[15],inactive
same,outcome,[1],inactive
same,outcome,[2],inactive
same,Potency,[3],inactive
same,outcome,[6],inactive
same,outcome,[7],inactive
same,max response,[8],15% (inactive)
same,"parasite growth, % of DMSO control",[14],28%
same,"parasite growth remaining, % of DMSO control (lower = more inhibition)",[11],79.9%
same,"parasite growth, % of control (lower = inhibition)",[12],32.9%
same,"growth, % of control",[13],36.5%
CC(C)c1ccc2c(c1)c(SC(C)(C)C)c(CC(C)(C)C(=O)O)n2Cc1ccc(Cl)cc1,outcome,[16],inactive
same,Potency,[15],inactive
same,outcome,[1],inactive
same,Potency,[3],inactive
same,outcome,[6],inactive
same,outcome,[7],inactive
same,max response,[8],14.3% (inactive) and 21.6% (inactive)
same,remaining parasite growth % (stronger effect = lower value),[17],39.7%
same,"remaining proliferation (% of control), lower = more inhibition",[18],22.8%
same,"parasite growth remaining, % of DMSO control (lower = more inhibition)",[11],42.3%
same,"parasite growth, % of control (lower = inhibition)",[12],22%
same,"growth, % of control",[13],11.8%
O=c1ccc2ccc(O)c(O)c2o1,Potency,[15],inactive
same,outcome,[1],inactive
same,outcome,[2],inactive
same,Potency,[3],inactive
same,outcome,[6],inactive
same,outcome,[7],inactive
same,"parasite growth, % of DMSO control",[14],169%
same,"parasite growth remaining, % of DMSO control (lower = more inhibition)",[11],34.2%
same,"parasite growth, % of control (lower = inhibition)",[12],19.7%
same,"growth, % of control",[13],162%
CC(=O)N1CCN(c2ccc(OC[C@H]3CO[C@](Cn4ccnc4)(c4ccc(Cl)cc4Cl)O3)cc2)CC1,Potency,[15],inactive
same,outcome,[2],inactive
same,Potency,[3],inactive
same,Potency,[4],inactive
same,max response,[5],-20.7% (inactive)
same,outcome,[6],inactive
same,outcome,[7],inactive
same,Potency,[10],inactive
same,"growth, % of control",[13],6.71%
COc1cc(OC)c(C(=O)CCCN2CCCC2)c(OC)c1,Potency,[4],inactive
same,max response,[5],-3.27% (inactive)
same,max response,[8],4.14% (inactive)
same,max response,[9],-5.06% (inactive)
same,Potency,[10],inactive
same,"parasite growth, % of DMSO control",[14],90.8%
same,"parasite growth remaining, % of DMSO control (lower = more inhibition)",[11],120%
same,"parasite growth, % of control (lower = inhibition)",[12],38.2%
same,"growth, % of control",[13],75.7%
CCN(CC)C(=S)SSC(=S)N(CC)CC,Potency,[15],inactive
same,outcome,[1],inactive
same,Potency,[4],27.3 µM (active)
same,Potency,[8],3.98 µM (active) and 60.5 nM (active) and 74.3 nM (active)
same,Potency,[10],inactive
same,remaining parasite growth % (stronger effect = lower value),[17],99.1%
same,"parasite growth, % of DMSO control",[14],65.9%
same,"parasite growth remaining, % of DMSO control (lower = more inhibition)",[11],92.7%
same,"parasite growth, % of control (lower = inhibition)",[12],53.4%
same,"growth, % of control",[13],64.3%
COc1cc2c(N3CCN(C(=O)Nc4ccc(OC(C)C)cc4)CC3)ncnc2cc1OCCCN1CCCCC1,outcome,[16],inactive
same,remaining parasite growth % (stronger effect = lower value),[17],-0.248%
same,"parasite growth, % of DMSO control",[14],4.84%
same,"parasite growth remaining, % of DMSO control (lower = more inhibition)",[11],8.31%
same,"growth, % of control",[13],3.25%
Cc1cccc(CN2CCN(C(c3ccccc3)c3ccc(Cl)cc3)CC2)c1 (stereo not given),max response,[8],0.914% (inactive)
same,"parasite growth, % of DMSO control",[14],6.23%
same,"parasite growth remaining, % of DMSO control (lower = more inhibition)",[11],7.56%
same,"parasite growth, % of control (lower = inhibition)",[12],22.6%
same,"growth, % of control",[13],9.08%
O=C(OC1C[C@H]2CC[C@@H](C1)[N+]21CCCC1)C(O)(c1ccccc1)c1ccccc1 (stereo not given in full),max response,[8],-10.3% (inactive)
same,"growth, % of control",[13],17.4%
CC(C)c1ccc2oc3nc(N)c(C(=O)O)cc3c(=O)c2c1,max response,[8],20.5% (inactive)
same,"parasite growth, % of DMSO control",[14],54.7%
same,"parasite growth remaining, % of DMSO control (lower = more inhibition)",[11],91.1%
same,"growth, % of control",[13],74%
CC(C)C[C@H](NC(=O)[C@H](Cc1ccccc1)NC(=O)c1cnccn1)B(O)O,outcome,[16],inactive
same,Potency,[8],118 nM (active) and 316 nM (active)
same,remaining parasite growth % (stronger effect = lower value),[17],-0.334%
same,"remaining proliferation (% of control), lower = more inhibition",[18],-0.165%
same,"parasite growth remaining, % of DMSO control (lower = more inhibition)",[11],7.19%
same,"growth, % of control",[13],3.13%
